Assay [1] in a line: NCI Yeast Anticancer Drug Screen. Data for the rad50 strain (AID 155).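 Also: 0% = growth of vehicle-only cultures of the same strain.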 To be noted: S. cerevisiae rad50 strain growth inhibition; at 50.0 µM; hits give high values. Summed up:
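Growth of the mutant yeast was measured after compound exposure and referenced to vehicle-treated cultures.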

A short description of assay [2]: NCI Yeast Anticancer Drug Screen. Data for the mec2-1 strain (AID 157). To be noted: S. cerevisiae mec2-1 strain, at 50.0 µM, hits give high values. A digest of the protocol:
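Readout is yeast growth inhibition, normalised to vehicle-treated controls, in the mec2-1 strain exposed to compound.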

A short description of assay [3]: NCI Yeast Anticancer Drug Screen. Data for the cln2 rad14 strain (AID 165).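 Also: 0% = growth equal to vehicle treated cultures.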 To be noted: S. cerevisiae cln2 rad14 strain, at 50.0 µM, hits give high values. Summed up: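 Relative to vehicle controls, growth inhibition of compound-treated cln2 rad14 yeast was recorded.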
A short description of assay [4]: NCI Yeast Anticancer Drug Screen. Data for the bub3 strain (AID 167). Particulars: S. cerevisiae bub3 mutant strain, at 50.0 µM, hits give high values. Summed up:
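Whole-cell yeast assay. The mutant strain was incubated with compounds, and growth inhibition was determined by comparison with vehicle-treated cells.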

A short description of assay [5]: NCI Yeast Anticancer Drug Screen. Data for the mlh1 rad18 strain (AID 175). Particulars: S. cerevisiae mlh1 rad18 strain growth inhibition; at 50.0 µM; hits give high values. Summed up:
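Test agents were incubated with a yeast strain of defined genotype (DNA damage repair defect). Inhibition of growth was derived by comparison with vehicle-exposed cultures.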

The nature of assay [6]: NCI Yeast Anticancer Drug Screen. Data for the sgs1 mgt1 strain (AID 161).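 Also: 0% = growth of cultures given vehicle only.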 To be noted: S. cerevisiae sgs1 mgt1 strain, at 50.0 µM, hits give high values. A digest of the protocol: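 Compounds are added to genetically altered yeast, and growth is compared with cultures given vehicle alone to give percent inhibition.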

The panel holds about 79,000 compounds, 15% with a hit somewhere; the sample as a whole holds those more often. Unmarked numbers belong to inactive results. The source made the active and inactive calls. Rule as the data show it: active = growth inhibition above about 70%; inactive = the rest.

Consider `NNc1ccccc1C(=O)O`, for which the growth inhibition in assay [1] is 4.4%; in assay [2], -3.05%; in assay [3] it was -4.15%; in assay [4], -2%; in assay [5], 14.8%.
For `O=c1cc(-c2ccccc2)[nH]c(=S)[nH]1`, in that order: -13.4%, -11.9%, -24.8%, 9.1% and -9.55%.
For `O=C1C=CC2=C3c4cc(O)c(O)cc4CC3(O)COC2=C1O` (stereo unspecified), in that order: -40.6%, -45.4%, -6.7%, -5.7% and -32%.
Taken in the same sequence, the figures for `Cc1cc(C(C)(C)C)cc(C)c1Br` were -1.85%, -0.85%, -15.3%, 0.15% and -1.65%.
On to `N=c1c(C(=O)OCc2ccccc2)ncc(CCl)n1O`, for which the growth inhibition in assay [1] is 37.3%; in assay [2] it was 80.5% (active); in assay [3], 22.9%; in assay [4] it was 73.2% (active); in assay [5] it was 77.8% (active).
Taken in the same sequence, the figures for `NC(=O)NC(=O)c1ccc(Cl)cc1` were 14.8%, -7.05%, 29.1%, -1.05% and 11.3%.
`CC(C)(O)C#CC#CC(C)(C)O`: the growth inhibition in assay [1] is 30.9%; in assay [2], 4.2%; in assay [3] it was 3.8%; in assay [4], -41%; in assay [5], -0.55%.
With `COc1ncnc2c1cnn2C`, the growth inhibition is 7.6% in assay [1], 13.3% in assay [6], -35.1% in assay [3] and -3.85% in assay [4].
With `CC(C)(C)c1cc(O)c(C(C)(C)C)cc1O`, the growth inhibition in assay [1] is 12.1%; in assay [2], -0.05%; in assay [3] it was -1.85%; in assay [4] it was 0.15%; in assay [5], 11.2%.
In the case of `Cc1cc(=O)cc(C)n1-c1ccccc1`, the growth inhibition in assay [1] is 11.9%; in assay [2], -5.75%; in assay [3], 0.25%; in assay [5] it was 19.2%.
On to `O=C1c2ccccc2C(=O)N1OCc1ccccc1`, for which the growth inhibition in assay [1] is -18.1%; in assay [2] it was -30.6%; in assay [3], 3.05%; in assay [4], -20%; in assay [5], -32.7%.
Regarding `O=C(O)CNC(=O)c1ccccc1`, the growth inhibition was -46% in assay [1]; -4.45% in assay [2]; -50.1% in assay [3]; -25% in assay [4]; -47.6% in assay [5].
Taken in the same sequence, the figures for `Cc1ccccc1N=C(c1ccccc1)C1C(=O)c2ccccc2C1=O` were -20.6%, 19.4%, 29%, 49.2% and 12.6%.
For `NC(=S)CN1CCOCC1`, in that order: -2.6%, -3.2%, 1.6%, 1.3% and 2.15%.
Regarding `CC(=O)CC(=O)N(C)C`, the growth inhibition in assay [1] was 0.3%; in assay [2] it was -0.6%; in assay [6], 6.9%; in assay [5], 24.2%.
Consider `N#Cc1ccc(OC(=O)Nc2ccc(Cl)c(Cl)c2)cc1`, for which the growth inhibition in assay [1] is -7.65%; in assay [2], -4.4%; in assay [3], 8.35%; in assay [5], 5.8%.
For the molecule `CCOC(=O)C1=C(C)NC(=O)NC1c1cccs1` (stereo unspecified), the growth inhibition in assay [1] was -11.2%; in assay [2] it was -26.9%; in assay [3] it was 5.5%; in assay [4], -14.2%; in assay [5] it was -20.1%.
Taken in the same sequence, the figures for `CCCOC(=O)C(O)c1ccccc1` (stereo unspecified) were 16.2%, -6.25%, -24.1%, -13.2% and 14.8%.
Taken in the same sequence, the figures for `CCOC(=O)CCCS(C)(=O)=O` were -26.5%, -19.6%, -17.9%, -1.95% and 7.3%.
With `O=C(O)c1cccc([N+](=O)[O-])c1`, the growth inhibition in assay [1] is -28%; in assay [2], -8%; in assay [3] it was -27.1%; in assay [4], -23.1%; in assay [5], -27.4%.
Consider `COc1ccc(NC(=O)CCl)cc1`, for which the growth inhibition in assay [1] was 29.7%; in assay [2] it was 12.8%; in assay [3] it was 17.9%; in assay [4], 36.7%; in assay [5] it was 23.6%.
Taken in the same sequence, the figures for `CC(CN1CCCCC1)NC(=O)c1scnc1-c1ccccc1` (stereo unspecified) were -5.45%, -10%, -2.5%, -1.55% and -4.55%.
Regarding `C/C=C/CC(C)C(O)C1C(=O)NC(CC)C(=O)N(C)CC(=O)N(C)C(CC(C)C)C(=O)NC(C(C)C)C(=O)N(C)C(CC(C)C)C(=O)NC(C)C(=O)NC(C)C(=O)N(C)C(CC(C)C)C(=O)N(C)C(CC(C)C)C(=O)N(C)C(C(C)C)C(=O)N1C` (stereo unspecified), the growth inhibition in assay [1] was 17.3%; in assay [2], 8.3%; in assay [3] it was 25.6%; in assay [4] it was 22.7%; in assay [5] it was 18.1%.
Taken in the same sequence, the figures for `COc1cc(/C=N\Nc2ccccc2)ccc1OC(=O)c1ccccc1` were 25.1%, 8.95%, 23.9%, 11.8% and 17.6%.
Taken in the same sequence, the figures for `O=C1C=C(Nc2ccc([N+](=O)[O-])cc2)c2ccccc2C1=O` were 18.4%, -10.9%, 4.65%, -12.9% and -8.8%.
Taken in the same sequence, the figures for `CC(=O)c1sc2c(c1OC(=O)c1ccc(Cl)cc1Cl)c(=O)n(-c1ccccc1)c(=S)n2-c1ccccc1` were -3.95%, -23.3%, -5.65%, -6.55% and -3.85%.
Turning to `N#C/C(=C\c1cc(O)c(O)c(O)c1)C(N)=O`, the growth inhibition was 29.8% in assay [1]; 24.6% in assay [6]; 2.6% in assay [3]; 25.7% in assay [4]; 35.5% in assay [5].
Taken in the same sequence, the figures for `O=P(O)(O)OCC(O)CO` (stereo unspecified) were -4.6%, 8.95%, 25.3%, -22.1% and -10.5%.
On to `Cc1cc(N)c(S(=O)(=O)O)c(N)c1`, for which the growth inhibition was -31.9% in assay [1]; -4% in assay [6]; -15.1% in assay [3]; 11.8% in assay [4]; -57.8% in assay [5].
For `Nc1ccc(NC(=O)c2cccc(N)c2)cc1`, in that order: 15.2%, 6.4%, -7.8%, 19.2% and 22%.
For `CNc1nc(NC)c2cn[nH]c2n1`, the growth inhibition in assay [1] is 17.7%; in assay [6] it was 20.2%; in assay [3], -9.25%; in assay [4] it was -3.9%; in assay [5], 16.1%.

(Values after PubChem BioAssay (NCI).)
